Hits are enriched below; roughly 2.4% of the tested compounds scored in any of these assays.
Pol beta inh: DNA polymerase beta (human) inhibition. P06746. Potency, µM (titrated, usually from 114 µM), inactives show at the top dose activity change, negative = inhibition, most hits filed as inhibitors. 340,000 tested, 1.3% active. Pol beta primer extension/strand displacement, fluorescence kinetic; further: on the % scale 0 is the no-effect control and ±100 the full control effect
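Human Pol beta at 10 nM; strand-displacement substrate 50 nM final. Compound exposure 15 min at room temperature before start, reaction 10 min at room temperature.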
WRN helicase inh: blocks human WRN helicase; Potency, µM (titrated, usually from 114 µM), inactives show top-dose activity change, negative = inhibition, most hits filed as inhibitors; 360,000 tested, 0.46% active; Q14191; WRN helicase unwinding, fluorescent forked duplex, kinetic; further: on the % scale 0 is the no-effect control and ±100 the full control effect; nearly all actives have a fitted effect of over 55% in size
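Screening of the MLSMR collection measured strand separation of a quenched forked DNA duplex (100 nM) by 20 nM WRN with 2 mM ATP, all final. Compounds were preincubated with enzyme 15 min at room temperature.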
Pol eta inh: DNA polymerase eta (human) inhibition | recombinant Pol eta, fluorescent DNA replication assay | Potency, µM (series often up to 114 µM), without a hit: at the top dose activity change, negative = inhibition, actives largely listed as inhibitors | 390,000 tested, 1.2% active | AID 588591; further: on the % scale 0 is the no-effect control and ±100 the full control effect
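Pol eta (10 nM) was preincubated with compounds for 15 min at room temperature, after which fluorescent replication substrate (50 nM final) was added to start the reaction. Fluorescence was read kinetically at 0 and 10 min.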
Pol kappa inh: DNA polymerase kappa (human) inhibition | Q9UBT6 | AID 588579 | 400,000 tested, 0.53% active | Potency, µM (highest dose often 107 µM), for the others: at the top dose activity, negative = inhibition, actives largely listed as inhibitors | purified Pol kappa, fluorescent DNA synthesis assay, 10 min; further: on the % scale 0 is the no-effect control and ±100 the full control effect
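10 nM Pol kappa was preincubated with compounds for 15 min at room temperature. Reaction started with 50 nM (final) substrate. Fluorescence read kinetically at 0 and 10 min.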
Pol iota inh: DNA polymerase iota (human) inhibition; Pol iota fluorescent replication assay, 10 min; Potency, µM (titrated, usually from 115 µM), for inactives: top-dose activity, negative = inhibition, actives largely listed as inhibitors; 390,000 tested, 1% active; AID 588590
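Pol iota at 10 nM preincubated 15 min with compounds at room temperature; reaction started with fluorescent substrate, 50 nM final. Fluorescence read kinetically at 0 and 10 min; buffer-only wells as negative control.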
FEN1 inh: inhibitors of human flap endonuclease 1; Recombinant FEN1 flap cleavage, fluorescence, 15 min; Potency, µM (series often up to 114 µM), for the others: at the top dose activity change, negative = inhibition, hits mostly inhibitors; P39748; 390,000 tested, 0.35% active; further: on the % scale 0 is the no-effect control and ±100 the full control effect; nearly all actives have a fitted effect of over 65% in size
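With each library titrated from low to high concentration, compounds met 10 nM FEN1 for 15 min at room temperature before 50 nM substrate was added; readings at 0 and 15 min fed four-parameter Hill curve fits.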
Active calls of the source: *; i = inactive; ? = inconclusive; / = no result shown; ! = not active in a repeat; [ ] = dose if it differs, or a comment. The call rests on the fitted dose curve; in most records, active means well fitted curve in the direction sought with a large enough effect; inconclusive means small, poorly fitted or top-dose-only effect, or another doubt; inactive means no such curve, though single readings can be large; an effect the other way counts as inactive or inconclusive. Potency means the concentration at half of the fitted maximal effect.

SMILES | Pol beta inh | WRN helicase inh | Pol eta inh | Pol kappa inh | Pol iota inh | FEN1 inh
CN(C)c1ccc(/C=C/C(=O)c2cc(Cl)ccc2O)cc1 | 27% | 50µM* | ? | -8% | -18% | -34%
O=C(CSc1ncccn1)NC(=O)NCc1ccco1 | ? | 4%[11.6 µM] | -11% | -14% | 79µM* | 2%
CCS(=O)(=O)n1nc(-c2ccco2)nc1NCc1ccc(C(C)C)cc1 | -13% | / | -21% | -15% | 1% | -1%
CC(C)c1ccc(NS(=O)(=O)c2ccc3[nH]cc(C(=O)N4CCC(C(N)=O)CC4)c(=O)c3c2)cc1 | 50µM* | -7%[11.6 µM] | 18µM* | -9% | ? | -12%
CC(NC(=O)COC(=O)c1cc([N+](=O)[O-])ccc1N1CCOCC1)c1ccc(F)cc1 (configuration not stated) | / | -8%[11.6 µM] | 56µM* | ? | ? | 10%
CC(C)(C)C(=O)Cn1ncc(Cl)c(Cl)c1=O | -2% | -3% | -4% | -20% | 12% | 18%
Cc1cccc(C(=O)Nc2ccc(N3CCC(N4CCCCC4)CC3)c(C(=O)O)c2)c1 | 6% | / | -8% | -9%[60.1 µM] | -5% | 0%
COc1ccc(OC)c(CNC(=O)c2ccc(NC(=O)c3nsc4ccccc34)cc2)c1 | 40% | / | -8% | -8%[60.1 µM] | 89µM* | -14%
COC(=O)c1cc2sc(C)cc2n1Cc1nc(-c2ccc(C)cc2)oc1C | -6% | / | / | -10% | 20% | 13%
CN(C)c1ccc(C=C2C=C(c3ccccc3)OC2=O)cc1 | / | -15% | -18% | / | / | /
COC/C=C/C1=CC2=CC(=O)C(C)(OC(=O)c3cnc4ccccc4n3)C(=O)C2=CN1c1ccc(OC)cc1 (configuration not stated) | / | 6% | ? | -7% | ? | -4%
Cc1cc(C=Nc2ccc(/C=C/c3ccnc4ccccc34)cc2)ccc1N(C)C | / | / | / | 4% | 5% | -5%
CCOC(=O)C(C)C(C)=O (configuration not stated) | / | 16µM* | ? | ? | i | -168%
CCc1ccc([C@@H]2CC=C(C(=O)O)[C@H](c3ccccc3)N2S(=O)(=O)c2ccc(C)cc2)cc1 | / | -7% | 2% | -25% | -13% | 8%
O=C(OCCOCCO)c1ccccc1Nc1cccc(C(F)(F)F)c1 | / | / | / | 8%[12 µM] | / | /
CCc1cccc2c(C(O)c3c[nH]c4ccccc34)c[nH]c12 (configuration not stated) | / | / | / | -11% | 28% | -22%
O=C(/C=C/c1ccc(Br)o1)NCc1ccccc1 | 0.71µM* | -15%[57.1 µM] | -8% | ? | ? | -26%
CCc1nn2c(=O)cc(COC(=O)Cc3ccccc3)nc2s1 | 3% | / | -8% | -15% | -1% | 21%
O=c1oc2ccccc2c2c1C1O[C@](c3ccsc3)(Cc3ccccc31)O2 | 11µM* | / | / | / | / | /
NC(=O)c1c(NC(=O)CN2C(=O)NC(Cc3ccccc3)C2=O)sc2c1CCC2 (configuration not stated) | ? | -10%[57.1 µM] | ? | ? | 45µM* | 4%
CCC(=O)OCOc1ccc(/C=C2/CCC(CN(C)C)C2=O)cc1 (configuration not stated) | / | 11µM* | 13µM* | -9% | ? | -15%
COc1cc(/C=C(\C#N)C(N)=O)ccc1OCc1c(C)no[n+]1[O-] | 7% | -3% | -17% | 1% | 44% | 13%
N#Cc1cccc(-c2nccc(-n3ccnc3)n2)c1 | / | / | / | 7%[60.1 µM] | / | /
O=S(=O)(Nc1c(Br)cc(Br)c2cccnc12)C1CC1 | / | / | / | 11% | 13µM* | ?
Nc1cccc[n+]1C(c1ccnc2ccccc12)[n+]1ccccc1N | / | / | / | -25% | -27% | -18%
SMILES | Pol beta inh | WRN helicase inh | Pol eta inh | Pol kappa inh | Pol iota inh | FEN1 inh
Cc1ccc(NC(=O)CSc2nc(-c3cccs3)nc3cc(=O)[nH]n23)cc1C | 50µM* | / | -18% | -42% | 89µM* | -2%
CCN(CC)c1ccc(/C=C2/C(=O)ON=C2C)cc1 | 7% | -16% | 14% | -11%[60.1 µM] | ? | -28%
Cc1c(C(=O)N2CCN(C)CC2)oc2ccc(Br)cc12 | 16% | -5% | -6% | -5% | -15% | -8%
O=S(=O)(c1ccc(Cl)cc1)c1nc(-c2ccco2)oc1SCc1ccccc1F | -20% | / | -13% | -10% | -26% | -3%
COC(=O)CSc1nc2c(c(-c3ccco3)c1C#N)CCCC2 | 22µM* | -29% | ? | -11% | ? | 3%
COc1ncc2nc(-c3ccc(F)cc3)c(=O)n(-c3ccccc3)c2n1 | / | / | / | 1%[60.1 µM] | / | /
CC(C)(C)CC(C)(C)N=C1Nc2ccc(Cl)cc2N[C@]12C[C@H]1CCCC(=O)N3CC[C@@H](C2)[C@@H]13 | / | / | / | -17% | 14% | -17%
O=c1cc(/C=C/c2c(F)cccc2Cl)[nH]c2ccccc12 | 27% | -27%[57.1 µM] | 11µM* | -10% | 13% | -9%
COc1ccc(CNc2oc(/C=C/c3cc(OC)c(OC)c(OC)c3)nc2C#N)cc1 | 4% | / | -8% | -2% | -3% | -13%
COc1[nH]c(/N=C/c2ccco2)c(C#N)c1C#N | / | / | / | -5% | 71µM* | ?
Cc1ccc(C)c(Nc2nn3c(=O)c4ccc(C(=O)NCCc5ccccc5)cc4nc3s2)c1 | 35% | / | 4% | 2% | -10% | 7%
COc1ccc(NC(=O)c2cc(-c3ccccc3Cl)on2)cc1OC | 16% | -23% | -4% | ? | 79µM* | ?
CC(=O)Nc1cccc(C(=O)/C=C/c2ccc(N(C)C)cc2)c1 | 50µM* | ? | ? | ? | 22µM* | ?
C[C@H](C(=O)O)c1cccc(C(=O)c2ccccc2)c1 | / | 3% | -18% | 11µM*! | 15% | /
CCOC(=O)C1C(=O)C=C(/C=C/c2ccc(N(C)C)cc2)CC1c1ccccc1 (configuration not stated) | 1% | 50µM* | -29% | -10% | ? | -5%
O=C(CCc1ccccc1)NNC(=O)Nc1ccccc1 | -15% | -3% | -13% | 3% | 8% | 5%
CC1C=CC=CC=CC=CC=CC=CC=CC(OC2OC(C)C(O)C(N)C2O)CC2OC(O)(CC(O)CC(O)C(O)CCC(O)CC(O)CC(=O)OC(C)C(C)C1O)CC(O)C2C(=O)O (configuration not stated) | / | 18µM* | 0.89µM* | 18µM* | 1.3µM* | -17%

From PubChem BioAssay
